Results on 55 molecules are retold here after PubChem BioAssay AID1645858 (Buhrlage Lab, Dana-Farber Cancer Institute and Novartis …, 2021).

The campaign covered roughly 47,000 compounds. About 330 (0.7%) were called active. Rule as the data show it: active = inhibition above about 30%; inactive = the rest. For the sample, actives were picked, then their nearest neighbours and some compounds at random.

What is called inhibition is the drop in the measured response relative to a control, in per cent.

The target of the assay is OTU domain-containing protein 3 (Homo sapiens) (UniProt Q5T2D3). The assay can be described thus: inhibitors of human OTUD3 deubiquitinase (AID 1645858). The note with it: purified OTUD3, Ub-rhodamine fluorescence, 2 h; at 25 µM; active compounds read high.
Sequence of OTU domain-containing protein 3 (Homo sapiens) (Q5T2D3 whole entry, looked up, the tested form may be a part): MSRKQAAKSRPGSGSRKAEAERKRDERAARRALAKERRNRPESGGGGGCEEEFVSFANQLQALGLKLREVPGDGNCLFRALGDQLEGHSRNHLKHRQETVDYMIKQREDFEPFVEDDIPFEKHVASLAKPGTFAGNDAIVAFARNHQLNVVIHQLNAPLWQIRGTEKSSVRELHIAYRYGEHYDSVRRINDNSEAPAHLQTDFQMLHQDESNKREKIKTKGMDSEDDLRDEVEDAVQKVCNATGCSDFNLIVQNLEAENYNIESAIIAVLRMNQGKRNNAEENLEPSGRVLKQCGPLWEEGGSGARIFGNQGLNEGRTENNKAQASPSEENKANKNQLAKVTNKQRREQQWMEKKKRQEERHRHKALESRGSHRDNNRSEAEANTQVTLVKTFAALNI
Regarding `CCC(C)C1NC(=O)C(Cc2ccc(O)cc2)NC(=O)C(CCC(N)=O)NC(=O)C2CCCN2C(=O)C(C(C)C)NC(=O)C(CCC(=O)O)NC(=O)C(C(C)O)NC(=O)C(NC(=O)C(CCCN)NC(=O)C(CCC(=O)O)NC(=O)CCCCCCCCCCCCCC(C)C)Cc2ccc(cc2)OC1=O` (stereo not given), the inhibition is 5.05% (inactive).
Take `Cc1cc(N2C(=O)c3oc4ccccc4c(=O)c3C2c2ccc(F)cc2)no1` (stereo not given): the inhibition was -4.24% (inactive).
The figure for `CC(C)=CCC(O)C1=CC(=O)c2c(O)ccc(O)c2C1=O` (stereo not given) is 94.7% (active); for `COc1cccc(CN2C[C@@]34CN(C(=O)C5CCC5)C[C@@H](C[C@@H]3S2(=O)=O)O4)c1` it is 9.25% (inactive); for `COc1cccc(NC(=O)C2Cc3ccccc3N2C(=O)c2ccccc2)c1` (stereo not given) it is 12% (inactive).
For the molecule `Cc1nn(-c2ccc(F)cc2F)c2c1C(C(=O)c1cc3ccccc3o1)CC(=O)N2` (stereo not given), the inhibition was -3.81% (inactive).
In the case of `Nc1c(C(=O)CN2CCc3ccccc32)c(=O)[nH]c(=O)n1C1CC1`, the inhibition is -63.2% (inactive).
For the molecule `COc1cccc(N2CCN(C(=O)c3sc4ncccc4c3-n3cccc3)CC2)c1`, the inhibition was 15.3% (inactive).
As for `Cc1ccc(NC(=O)N2CCC(CC(=O)N3CCCCC3)CC2)cc1`, the inhibition was -0.189% (inactive).
On to `CSc1ncnc2c1sc1nc(-c3ccccc3)c3c(c12)CC(C)(C)OC3`, for which the inhibition was 7.31% (inactive).
With `O=C(Nc1ccccc1Cl)N1C[C@H]2C[C@H]3[C@](C1)(CN(Cc1cccnc1)S3(=O)=O)O2` the figure was 2.31% (inactive); with `CCC(Oc1ccccc1)C(=O)NCc1ccc2c(c1)OCO2` (stereo not given), 9.11% (inactive).
The figure for `CNc1nc(N2CCCCCC2)nc(-n2cnc(SC)n2)n1` is -0.432% (inactive); for `O=C1NC2(CCN(C(=O)NCc3ccccc3)CC2)Nc2c(Cl)cccc21` it is -5.72% (inactive).
With `C=C1CCC2[C@](C)(CCC[C@]2(C)C(=O)OC)[C@H]1CCc1ccoc1/C=C/C(=O)O` (stereo not given in full) the figure was 57.1% (active); with `COc1ccc(-c2cc(=O)oc3c(C)c(OCc4ccccc4F)ccc23)cc1`, 1.77% (inactive); with `CCc1nnc(-c2ccc(=O)n(CC(=O)N3CCN(C(C)C)CC3)c2)o1`, -5.08% (inactive).
As to `O=C(c1ccncc1)N1CC[C@@H]2CN(Cc3cccc(Cl)c3)S(=O)(=O)[C@@H]2CC1`, the inhibition was 2.12% (inactive).
With `COc1ccc(-c2ccc(CCC(=O)NCc3ccccc3)o2)cc1` the figure was 0.714% (inactive); with `CC1(C)Cc2c(c(-c3ccco3)nc3sc4c(SCCCc5ccccc5)ncnc4c23)CO1`, 33.5% (active).
With `COc1cccc(NC(=O)C(Sc2cccc(NC(=O)c3ccccc3F)c2)c2ccccc2)c1` (stereo not given) the figure was 15.7% (inactive).
The figure for `CCN1CCN(c2ccc(-c3nc(-c4ccc(C)cc4)no3)cn2)CC1` is -1.12% (inactive).
For `Oc1ccc(O)c2c1C(O)CCC21Oc2cccc3cccc(c23)O1` (stereo not given), the inhibition is -11.1% (inactive).
With `Oc1cccc2nc3c(O)cccc3nc12` the figure was 60.7% (active).
The figure for `COCCn1cc2c3c(cccc31)CN(C(=O)c1cnccn1)CC2` is -12.8% (inactive); for `CC(=O)c1ccc(C)c(=O)o1` it is 9.1% (inactive); for `CC1(c2ncc(Cc3cccc(F)c3)o2)CCCN(C(=O)CN2CCCC2)C1` (stereo not given) it is -4.47% (inactive).
In the case of `Cc1nn(CC(C)C)c(C)c1CC(=O)N1CCCC1c1cnn(C)c1` (stereo not given), the inhibition is -0.626% (inactive).
With `COc1ccc(N2CC(C(=O)OCC(=O)Nc3ccc(F)cc3)CC2=O)cc1` (stereo not given) the figure was -3.39% (inactive); with `CC(Sc1ncnc2ccccc12)C(=O)NCc1ccc2c(c1)OCO2` (stereo not given), 12.8% (inactive).
The figure for `CCNC1CN(C(=O)Cn2nnc3ccccc32)C2(CCCCC2)C1` (stereo not given) is 2.28% (inactive); for `COc1cc(OC)cc(-c2nnc(NC(=O)c3ccc([N+](=O)[O-])o3)o2)c1` it is 40.4% (active).
With `O=C1CC(C(=O)N2CCC(c3ccc(Nc4ncccn4)cn3)CC2)c2ccccc2N1` (stereo not given) the figure was -7.6% (inactive).
For the molecule `N#Cc1cccc(CN2CC[C@@H]3[C@@H](CO[C@@H]3CNc3ncccn3)C2)c1`, the inhibition is 0.273% (inactive).
With `CCN1C(=O)C[C@@H](C(=O)NCc2nc(C)no2)[C@@H]1c1ccccc1C` the figure was 1.87% (inactive).
The figure for `Cc1nn(-c2ccccc2)c(C)c1S(=O)(=O)N1CCN(c2ccccn2)CC1` is -4.16% (inactive); for `Cc1ccc(S(=O)(=O)c2cnc3ccccc3c2N2CCC3(CC2)OCCO3)cc1` it is 1.24% (inactive).
With `COc1cc(C2c3[nH]c4ccccc4c3C[C@@H]3C(=O)N(CCC4=CCCCC4)CC(=O)N23)cc(OC)c1OC` (stereo not given in full) the figure was -46.8% (inactive).
Turning to `NC(=O)c1ccc(NC(=O)Cc2cc(-c3ccc(Cl)cc3)on2)cc1`, the inhibition was -10.7% (inactive).
As for `COc1ccc(Cl)cc1C(=O)NCC(c1ccsc1)N1CCOCC1` (stereo not given), the inhibition was -5.99% (inactive).
The figure for `CC(C)c1cc(C2CCCN2C(=O)Cc2ccc(F)cc2)no1` (stereo not given) is 2.85% (inactive); for `O[C@H]1[C@H](O)[C@H](Oc2cccc(F)c2)CC[C@H]1NCc1ccncc1` it is 15.2% (inactive); for `COc1ccc(CC2c3cc(OC)c(OC)cc3CCN2C(=O)c2ccc(C)c(Cl)c2)cc1OC` (stereo not given) it is 1.03% (inactive).
The figure for `Cn1cc(C(=O)N2CCCCC2c2nc(N)ncc2-c2ccccc2)ccc1=O` (stereo not given) is -2.37% (inactive).
`O=C(Cn1cccc(-c2nc(-c3ccccc3)no2)c1=O)Nc1ccccc1F`: the inhibition was 6.4% (inactive).
`O=C(CNC(=O)C1COc2ccccc2O1)Nc1ccccc1Br` (stereo not given): the inhibition was -5.2% (inactive).
The figure for `CC1CN(S(=O)(=O)c2cccc(Cl)c2)Cc2ccccc2N1C` (stereo not given) is -2.48% (inactive); for `CCn1c(CNC(=O)c2ccco2)nnc1SCC(=O)Nc1cccc(F)c1` it is 0.153% (inactive).
The figure for `O=C(N[C@@H]1C[C@@H](Oc2cccnc2)[C@H](O)[C@H]1N1CCCCC1)c1ccccn1` is -9.39% (inactive); for `Cc1cccc(Nc2cccc(C3CCCN3C(=O)c3cccnc3)n2)n1` (stereo not given) it is -0.95% (inactive); for `COc1ccc(/C=C/C(=O)Nc2ccc3c(c2)OCCO3)cc1Br` it is -13.2% (inactive).
With `O[C@H]1[C@H](NCc2cnc3ccccc3c2)[C@@H](c2cncnc2)C[C@H]1O`, the inhibition was -7.7% (inactive).
The figure for `CCCCC1CCC(C(=O)N2CCC(C3(C)NC(=O)NC3=O)CC2)CC1` (stereo not given) is 5.45% (inactive).
The figure for `Clc1ccccc1-c1nc2nc3ccccc3nc2n1CC1CCCO1` (stereo not given) is -16% (inactive).
The figure for `COc1ccccc1CCN[C@H]1CS(=O)(=O)C[C@@H]1S(=O)(=O)c1ccccc1` is 2.36% (inactive).
